Inconclusive results are not listed. A call without a number means that no potency is given here. Activity calls are given as the source filed them. The call rests on the fitted dose curve; in most records, active means well fitted activation curve with a large enough effect; inconclusive means small, poorly fitted or top-dose-only effect; inactive means flat fitted curve, though single readings scatter.
Assay: qHTS for Inhibitors of Cell Surface uPA Generation: FP59 Counterscreen for Cherry-picked Compounds
Conditions: FP59 anthrax toxin cytotoxicity counterscreen, cells; series mostly up to 115 µM
In the case of `CCOC(=O)c1c(C)oc2ccc(OC(=O)COc3c(F)c(F)c(F)c(F)c3F)cc12`, the Potency is reported as “inactive”. With `Cc1cc(C)cc(NC(=O)Cc2ccc(NC3=NC4CS(=O)(=O)CC4S3)cc2)c1` (centres undefined) the Potency was “inactive”. For `CN1CC[C@]23c4ccccc4N[C@H]1[C@]21CCN(C)[C@H]3Nc2ccccc21`, the Potency was “inactive”. With `Cc1nn(C)c(C)c1S(=O)(=O)N1CCC(C(=O)NC2CCCCCC2)CC1` the Potency was “inactive”. In the case of `CCOC(=O)N1CCc2c(sc3nc4n(c(=O)c23)N=C(C)CS4)C1`, the Potency is reported as “inactive”. With `Cc1oc(-c2ccccc2F)nc1CS(=O)(=O)CC(=O)NC1CCCC(C)C1C` (centres undefined) the Potency was “inactive”. For `COc1ccc(/C(N)=N/OC(=O)Cc2ccccc2OC)cc1`, the Potency was “inactive”. In the case of `CSc1nc(-c2ccccc2)nc(C(Cl)Cl)n1`, the Potency is reported as “inactive”. With `COc1cc(C2NC(=O)NC(C)=C2C(=O)OCC2CCCCC2)ccc1O` (centres undefined) the Potency was “inactive”. In the case of `O=C(NCc1ccco1)/C(=C\c1cccs1)NC(=O)c1ccccc1`, the Potency is reported as “inactive”. In the case of `CCOc1ccc(C(=O)NCCO)cc1`, the Potency is reported as “inactive”. With `CN(CCCNC(=O)Cn1cccc1C(=O)c1ccccc1)C1CCCCC1` the Potency was “inactive”. For `CCCCn1c(-c2cccnc2)nc2cc3[nH]c(=O)c(C(C)C)nc3cc21`, the Potency was “inactive”. With `CCS(=O)(=O)N1CCC(C(=O)NCc2ccc(OC)cc2OC)CC1` the Potency was “inactive”. In the case of `COC(=O)C(CCSC)NC(=O)Cn1ncc2c(=O)oc3ccccc3c21` (centres undefined), the Potency is reported as “inactive”. With `CCOc1ccc(NC(=S)N2CCC(c3ccc(C)cc3)C2)cc1` (centres undefined) the Potency was “inactive”. In the case of `OCC[C@@H]1C[C@H](O)[C@@H](O)[C@]2(OCCc3ccccc32)O1`, the Potency is reported as “inactive”. In the case of `CCCCN(C(=O)c1cnccn1)c1c(N)n(CCC)c(=O)[nH]c1=O`, the Potency is reported as “inactive”. For `Cc1cccc(NC(=O)c2cc3c(=O)n4ccccc4nc3s2)c1`, the Potency was “inactive”. For `CCc1ccccc1N(CC(=O)N1CCCC1)S(C)(=O)=O`, the Potency was “inactive”. For `O=C(COc1ccc(C(=S)N2CCOCC2)cc1)N1CCOCC1`, the Potency was “inactive”. For `NC(=O)c1ccccc1NC(=O)CC12CC3CC(CC(C3)C1)C2`, the Potency was “inactive”. With `COc1ccc(S(=O)(=O)N2CCOCC2)cc1NC(=O)CN1C(=O)NC2(CCCC2)C1=O` the Potency was “inactive”. For `CC(=O)c1ccc(N=C2SCCCN2C(=O)C2CCCCC2)cc1`, the Potency was “inactive”.
